From PMC5540273 (PLoS ONE, 2017)

tested on: MAPKAPK5; conditions: concentration: 1 μM,replicates: in singlicate; n = 1
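Further: KINOMEscan kinase panel screen.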

`CC(=O)Nc1ccc(-c2cc3ncnc(SCC(=O)O)c3s2)cc1` and `NC(=O)c1ccc(-c2cc3ncnc(SCC(=O)O)c3s2)cc1` are the same in “%Inh” value: 0% for the first, 0% for the second.

First: Cn1ccc2ncnc(Oc3ccc(NC(=O)Nc4cc(C(C)(C)C)on4)c(Cl)c3)c21
Second: Cn1ccc2ncnc(Oc3ccc(NC(=O)Nc4cccc(C(F)(F)F)c4)c(Cl)c3)c21
The “%Inh” value of the first is higher: 50% for the first, 0% for the second.

`O=C(Nc1cccc(Oc2ccc3nccn3n2)c1)Nc1cccc(C(F)(F)F)c1` and `Cn1ccc2ncnc(Oc3ccc(NC(=O)Nc4cccc(C(F)(F)F)c4)c(F)c3)c21` are the same in “%Inh” value: 0% for the first, 0% for the second.

`COC(=O)c1cccc(NC(=O)NC2CCN(c3ccnc(NCc4ccc(F)cc4)n3)CC2)c1` [GSK1379860] and `COc1ccc(Nc2nccc(N3CCC(NC(=O)c4cccc(C#N)c4)C3)n2)cc1` (stereo not shown) [GSK1379730] are the same in “%Inh” value: 0% for the first, 0% for the second.

`CN(c1cccc(CNc2nc(Nc3ccc4c(c3)CC(=O)N4)ncc2C(F)(F)F)c1)S(C)(=O)=O` and `CN(c1ccccc1CNc1nc(Nc2ccc3c(c2)CC(=O)N3)ncc1C(F)(F)F)S(C)(=O)=O` are the same in “%Inh” value: 0% for the first, 0% for the second.

`C[C@@H](Oc1cc(-n2cnc3cc(-c4cnn(C)c4)ccc32)sc1C(N)=O)c1ccccc1Cl` [GSK580432] and `C[C@@H](Oc1cc(-n2cnc3ccc(-c4ccncc4)cc32)sc1C(N)=O)c1ccccc1Cl` [GSK483724] are the same in “%Inh” value: 0% for the first, 0% for the second.

`COC(=O)Nc1nc2cc(Oc3ccc(NC(=O)Nc4cc(C(F)(F)F)ccc4Cl)cc3)ccc2[nH]1.Cl` [GW697465] and `COc1cc2nccc(Nc3ccc(Oc4ccccc4)cc3)c2cc1OC.Cl` [GI261656] are the same in “%Inh” value: 0% for the first, 0% for the second.

Compared with `O=c1[nH]cc(-c2ccc(O)cc2)c2sc(-c3ccncc3)cc12` [GSK1033723], `CS(=O)c1ccc(-c2coc3ccc(-c4n[nH]c(=O)o4)cc23)cc1` (stereo not shown) is higher in “%Inh” value: 0% for the first, 11% for the second.

Compared with `C[C@@H]1CCN(C(=O)N2CCCC2)C[C@@H]1N(C)c1ncnc2[nH]ccc12`, `Cl.Cl.NC[C@H](CC1CCCCC1)NC(=O)c1ccc(-c2ccnc3[nH]ccc23)s1` [GSK1581428] is lower in “%Inh” value: 8% for the first, 0% for the second.

`CSc1nccc(-c2c(-c3ccc(F)cc3)ncn2CCCN2CCOCC2)n1.Cl` [SB-217146] and `Cc1n[nH]c2cc(Nc3ccnc(Nc4cccc(CN5CCOCC5)c4)n3)ccc12` [GW682569] are the same in “%Inh” value: 0% for the first, 0% for the second.

Going from `CC(=O)Nc1nc2cnc(Nc3cc(NC(=O)c4cccc(CC(C)(C)C#N)c4)ccc3C)nc2s1` to `COc1cc2c(Nc3ccc(NC(=O)c4ccccc4)cc3)ncnc2cc1OCCCN1CCOCC1` [GSK301329], the “%Inh” value falls from 14% to 0%.

`CS(=O)(=O)Nc1ccc(-c2ccnc3[nH]ccc23)cc1` [GSK993273] and `Cl.Nc1n[nH]c2cc(-c3ccccn3)ccc12` [GSK2189892] are the same in “%Inh” value: 0% for the first, 0% for the second.

`O=C(NOCC1CC1)c1cc(Br)c(F)c(F)c1Nc1ccc(I)cc1Cl` and `COc1cccc(C2=C(Nc3cccc(Cl)c3)C(=O)NC2=O)c1` [SB-341556] are the same in “%Inh” value: 0% for the first, 0% for the second.

Compared with `O=C1NCCc2[nH]c(-c3ccncc3)cc21`, `Cn1cc(-c2cccc3c(N)c(C(N)=O)nnc23)cn1` is lower in “%Inh” value: 46% for the first, 0% for the second.

`COc1cccc(CNC(=O)NC2CCN(c3ccnc(Nc4cc(OC)c(OC)c(OC)c4)n3)C2)c1` (stereo not shown) [GSK1379765] and `CN(c1ccc2c(c1)nc(NCc1ccc(F)cc1)n2C)c1ccnc(Nc2ccc(CS(C)(=O)=O)cc2)n1.Cl` [GW813244] are the same in “%Inh” value: 0% for the first, 0% for the second.

`Cc1ccc(CC(=O)N2CCc3cc(-c4cn(C)c5ncnc(N)c45)ccc32)cc1` [GSK2634758] and `Cc1nnc(-c2ccc3occ(-c4ccc(S(C)=O)cc4)c3n2)o1` (stereo not shown) are the same in “%Inh” value: 0% for the first, 0% for the second.

`Cl.c1ccc(Oc2ccc(Nc3ccnc4cc(-c5ccc(CN6CCNCC6)o5)ccc34)cc2)nc1` [GW567142] and `OCCn1cc(-c2cnc3nnn(Cc4ccc5ncccc5c4)c3n2)cn1` are the same in “%Inh” value: 0% for the first, 0% for the second.

`CC(C)S(=O)(=O)N1CCN(Cc2ccc3c(c2)nc(NC(=O)c2ccsc2)n3C[C@H](O)c2ccccc2)CC1` [GW635815] and `CCn1c(-c2nonc2N)nc2cncc(CNC3CCNCC3)c21.Cl` [SB-747651] are the same in “%Inh” value: 0% for the first, 0% for the second.

`CCCC(=O)Nc1n[nH]c2ncccc12` [SB-601436] was tested, and the “%Inh” value was 5%.
